Inconclusive results are not listed. A call without a number means that no potency is given here. Active and inactive are the calls of the source. Unless noted, calls follow the shape of the full dose curve.
Target: Thyrotropin-releasing hormone receptor (Homo sapiens) (UniProt P34981)
Test: qHTS assay to identify small molecule agonists of the thyrotropin-releasing hormone receptor (TRHR) signaling pathway (AID 1346891);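 also: HEK293 cells expressing TRHR with calcium dye readout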
Settings: TRHR-HEK293 calcium fluorescence, agonist mode; series mostly up to 57.6 µM
Summary of the method: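 In 1536-format, 1500 TRHR-Hek293 cells per well grew 18 h, took up calcium dye for 2 h at 37 °C, received compound, and were read kinetically; 15-point titrations, triplicates.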

Sequence of Thyrotropin-releasing hormone receptor (Homo sapiens) (P34981 whole entry, looked up): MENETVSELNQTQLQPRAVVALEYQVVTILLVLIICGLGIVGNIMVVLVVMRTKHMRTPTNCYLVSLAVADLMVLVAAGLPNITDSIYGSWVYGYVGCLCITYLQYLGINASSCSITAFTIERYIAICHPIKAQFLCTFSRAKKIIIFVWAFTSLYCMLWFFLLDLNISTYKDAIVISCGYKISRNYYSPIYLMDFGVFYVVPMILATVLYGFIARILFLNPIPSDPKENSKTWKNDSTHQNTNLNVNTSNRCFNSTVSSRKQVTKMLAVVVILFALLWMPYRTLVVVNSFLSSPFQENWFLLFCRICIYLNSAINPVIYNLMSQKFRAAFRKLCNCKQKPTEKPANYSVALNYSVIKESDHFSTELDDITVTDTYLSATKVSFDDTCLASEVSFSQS

Row | Structure (SMILES) | Potency | activation
1 | CCOC(=O)[C@@](C)(N)Cc1ccc(O)c(O)c1 | inactive | 
2 | CCCCCCCCC(C)=O | inactive | 
3 | CCCCCCCCCCc1ccccc1 | inactive | 
4 | Nc1cc(Cl)c([N+](=O)[O-])cc1O | inactive | 
5 | C/C=C/C(=O)Oc1c(CCCCCC(C)C)cc([N+](=O)[O-])cc1[N+](=O)[O-] | inactive | 
6 | COC(=O)C1=C(C)NC(C)=C(C(=O)OCCCN2CCC(c3ccccc3)(c3ccccc3)CC2)C1c1cccc([N+](=O)[O-])c1 (stereo not given) | inactive | 
7 | C(=C/c1ccccc1)/c1ccccc1 | inactive | 
8 | c1cc[nH]c1 | inactive | 
9 | CCCCCCCCCCCCN(CCO)CCO | inactive | 
10 | Clc1nc2ccccc2s1 | inactive | 
11 | OCCC(O)CO (stereo not given) | inactive | 
12 | NCCCCCCNCCCCCCN | inactive | 
13 | O=C1NCCN1CCN1CCC(c2cn(-c3ccc(F)cc3)c3ccc(Cl)cc23)CC1 | inactive | 
14 | Cc1c(C(=O)O)cccc1[N+](=O)[O-] | inactive | 
15 | O=C(O)c1cccc(Cl)n1 | inactive | 
16 | O=C=NCc1cccc(CN=C=O)c1 |  | -0.119% [at 11.8 µM] (inactive)
17 | NC(=O)c1nc(-c2cccc(-c3cc(F)ccc3OCC(F)(F)C(F)(F)F)c2)n[nH]1 | inactive | 
18 | CO[Si](CCC1CCC2OC2C1)(OC)OC (stereo not given) | inactive | 
19 | ClC/C=C\CCl | inactive | 
20 | CC(=O)OC1CCCCC1 | inactive | 
21 | Cc1ccc(CCn2c3c(c4cc(Cl)ccc42)CN(C)CC3)cn1 | inactive | 
22 | CCc1cccc(C)c1 | inactive | 
23 | CCC(C)C(=O)OC (stereo not given) | inactive | 
24 | CCN(CC)c1cccc(C)c1 | inactive | 
25 | CCCCCCCC(=O)OCC | inactive | 
26 | OCCCc1cccnc1 | inactive | 
27 | Cc1cc(C)c(C=O)c(C)c1 | inactive | 
28 | COc1cccc(CCc2ccccc2OCC(CN(C)C)OC(=O)CCC(=O)O)c1 (stereo not given) | inactive | 

System: not listed separately
Test: Human pregnane X receptor (PXR) small molecule agonists, qHTS cell viability counter screen (AID 1346977; active = well fitted cell-killing curve with a large enough effect in the repeat runs; also: nearly all actives have a fitted effect of over 50% in size; also: potency is read from the fitted curve at half-maximal effect)
Settings: PXR-Luc HepG2 viability, CellTiter-Fluor, 24 h; series mostly up to 92.4 µM
Summary of the method: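 Readout is CellTiter-Fluor fluorescence from PXR-Luc HepG2 cells. Plated cells rested 5hr, then were treated with compounds for 24hr at 37C and 5% CO2, with reagent present during the last hour.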

Row | Structure (SMILES) | Potency | activity change, negative = cytotoxicity
29 | CCOC(=O)[C@@](C)(N)Cc1ccc(O)c(O)c1 | inactive | 
30 | CCC(=O)CC(C)CC (stereo not given) |  | 0.0659% [at 0.349 µM] (inactive)
31 | CCCCCCCCC(C)=O | inactive | 
32 | CCCCCCCCCCc1ccccc1 | inactive | 
33 | C/C=C/C(=O)Oc1c(CCCCCC(C)C)cc([N+](=O)[O-])cc1[N+](=O)[O-] | 15.4 µM (active) | 
34 | COC(=O)C1=C(C)NC(C)=C(C(=O)OCCCN2CCC(c3ccccc3)(c3ccccc3)CC2)C1c1cccc([N+](=O)[O-])c1 (stereo not given) | 26.6 µM (active) | 
35 | CC(COC(=O)c1ccccc1)OC(=O)c1ccccc1 (stereo not given) | inactive | 
36 | C(=C/c1ccccc1)/c1ccccc1 | inactive | 
37 | Clc1nc2ccccc2s1 | inactive | 
38 | OCCC(O)CO (stereo not given) | inactive | 
39 | Cc1c(C(=O)O)cccc1[N+](=O)[O-] | inactive | 
40 | O=C(O)c1cccc(Cl)n1 | inactive | 
41 | CCCCCCCCCCCCCCCC | inactive | 
42 | CC=O | 5.7 µM (active) | 
43 | O=C=NCc1cccc(CN=C=O)c1 |  | 4.21% [at 19 µM] (inactive)
44 | NC(=O)c1nc(-c2cccc(-c3cc(F)ccc3OCC(F)(F)C(F)(F)F)c2)n[nH]1 | 54.5 µM (active) | 
45 | CO[Si](CCC1CCC2OC2C1)(OC)OC (stereo not given) | inactive | 
46 | ClC/C=C\CCl | inactive | 
47 | CC(=O)OC1CCCCC1 | inactive | 
48 | c1ccc(Sc2ccccc2)cc1 | inactive | 
49 | O=C(O)Cc1ccc(OCCNC[C@H](O)c2ccccc2)cc1 | inactive | 
50 | CCC(C)C(=O)OC (stereo not given) | inactive | 
51 | CCN(CC)c1cccc(C)c1 | inactive | 
52 | CCCCCCCC(=O)OCC | inactive | 
53 | OCCCc1cccnc1 | inactive | 
54 | CCCCCCCCCCCCCC[n+]1ccccc1 | 8.63 µM (active) | 
55 | COc1cccc(CCc2ccccc2OCC(CN(C)C)OC(=O)CCC(=O)O)c1 (stereo not given) | 26.6 µM (active) | 

Source: PubChem BioAssay (Tox21)
